Experimental data as given in the supplement of paper PMC8975748.
Counter-ions that a name gives are not always drawn.

test system: Saccharomyces cerevisiae BY4741 SeMeCo community; assay: z-score of prototroph abundance vs DMSO median; higher = larger share of this subpopulation than in DMSO controls; settings: 10 µM; 24 h; SM minimal medium; subpopulation (auxotrophy): Prototroph
Experimental: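 Fluorescent four-plasmid SeMeCo (self-establishing metabolically cooperating S. cerevisiae BY4741 community; plasmids pH-mRuby2, pL-mWasabi, pU-eCFP, pM-TagRFP657) was grown 24 h in minimal SM medium with each Selleck FDA-approved drug at 10 µM in 384-well plates. Cells were fixed and imaged by high-content confocal microscopy. For each auxotrophic subpopulation (and the prototroph), a z-score gives the deviation from the DMSO vehicle-control population median.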

| SMILES | z-score of prototroph abundance |
| --- | --- |
| O=C1c2cccc3c2[C@H](CCC3)CN1[C@@H]1CN2CCC1CC2 [Palonosetron HCl] | 0.21 |
| O=C1Nc2ccccc2C1=O [Isatin] | -0.13 |
| CN[C@@H]1[C@@H](O)[C@@H](O[C@@H]2[C@@H](O)[C@H](O[C@H]3OC(CN)=CC[C@H]3N)[C@@H](N)C[C@H]2N)OC[C@]1(C)O [Sisomicin sulfate] | -0.71 |
| C[C@H]1c2cccc(O)c2C(O)=C2C(=O)[C@]3(O)C(O)=C(C(N)=O)C(=O)[C@@H](N(C)C)[C@@H]3[C@@H](O)[C@@H]21 [Doxycycline] | 1.27 |
| COc1ccnc(C[S+]([O-])c2nc3cc(OC(F)F)ccc3[nH]2)c1OC (stereo not given) [Pantoprazole] | -0.32 |
| CO/N=C1\C[C@]2(C[C@@H]3C[C@@H](C/C=C(\C)C[C@@H](C)/C=C/C=C4\CO[C@@H]5[C@H](O)C(C)=C[C@@H](C(=O)O3)[C@]45O)O2)O[C@H](/C(C)=C/C(C)C)[C@H]1C [Moxidectin] | -0.99 |
| O=C1[C@H]2CCCC[C@H]2C(=O)N1CCCCN1CCN(c2nsc3ccccc23)CC1 [Perospirone hydrochloride] | 0.14 |
| CCN(CC)C(=O)N1CCN(C)CC1 [Diethylcarbamazine citrate] | 0.16 |
| Cc1[nH]cnc1CN1CCc2c(c3ccccc3n2C)C1=O [Alosetron Hydrochloride] | -0.91 |
| CC(=O)Oc1ccccc1C(=O)O [Aspirin] | -0.19 |
| CC(=O)OC(C)C[N+](C)(C)C (stereo not given) [Methacholine chloride] | -0.97 |
| c1ccc2[nH]c(-c3cscn3)nc2c1 [Thiabendazole] | 0.41 |
| COC(=O)Nc1nc2cc(C(=O)c3ccc(F)cc3)ccc2[nH]1 [Flubendazole] | 0.01 |
| N=C(N)NC(=O)c1nc(Cl)c(N)nc1N [Amiloride HCl] | -0.41 |
| Cc1onc(-c2ccccc2Cl)c1C(=O)N[C@@H]1C(=O)N2[C@@H]1SC(C)(C)[C@@H]2C(=O)O [Cloxacillin Sodium] | -1.62 |
| CNCC[C@@H](Oc1ccccc1C)c1ccccc1 [Atomoxetine HCl] | 0.61 |
| COc1ccc2[nH]c([S@@+]([O-])Cc3ncc(C)c(OC)c3C)nc2c1 [NEXIUM (esomeprazole magnesium)] | -0.6 |
| O=C1N=C(O)NC1(c1ccccc1)c1ccccc1 [Phenytoin Sodium] | -0.72 |
| CC(=O)[C@H]1CC[C@H]2[C@@H]3CC=C4C[C@@H](O)CC[C@]4(C)[C@H]3CC[C@]12C [Pregnenolone] | 0.29 |
| CCCCCOc1ccc(-c2cc(-c3ccc(C(=O)N[C@H]4C[C@@H](O)[C@@H](O)NC(=O)[C@@H]5[C@@H](O)[C@@H](C)CN5C(=O)[C@H]([C@H](O)CC(N)=O)NC(=O)[C@H]([C@H](O)[C@@H](O)c5ccc(O)c(OS(=O)(=O)O)c5)NC(=O)[C@@H]5C[C@@H](O)CN5C(=O)[C@H]([C@@H](C)O)NC4=O)cc3)no2)cc1 [Micafungin Sodium] | -14.6 |

| SMILES | z-score of prototroph abundance |
| --- | --- |
| CCN(Cc1ccncc1)C(=O)C(CO)c1ccccc1 (stereo not given) [Tropicamide] | -0.08 |
| CC[N+](CC)(CC)CCOc1cccc(OCC[N+](CC)(CC)CC)c1OCC[N+](CC)(CC)CC [Gallamine Triethiodide] | 0.05 |
| Nc1ccc2cc3ccc(N)cc3nc2c1 [Proflavine] | 6.61 |
| CCCC1CC(C(=O)NC(C(C)Cl)C2OC(SC)C(O)C(O)C2O)N(C)C1 (stereo not given) [Clindamycin alcoholate] | -0.45 |
| CC(C)(C)C1CCC(CC2=C(O)c3ccccc3C(=O)C2=O)CC1 (stereo not given) [Buparvaquone] | -0.85 |
| Cc1cc(O)c(C(=O)N[C@@H](C(=O)N[C@@H]2C(=O)N3C(C(=O)O)=C(CSc4nnnn4C)CS[C@H]23)c2ccc(O)cc2)cn1 [Cefpiramide sodium] | -0.28 |
| CCCCCOc1ccccc1/C(=C\SC)n1ccnc1 [Neticonazole Hydrochloride] | -8.79 |
| Nc1cc(C(Cl)=C(Cl)Cl)c(S(N)(=O)=O)cc1S(N)(=O)=O [Clorsulon] | -0.96 |
| NC(=O)N1c2ccccc2C=Cc2ccccc21 [Carbamazepine] | 0.13 |
| C1CCN2C[C@@H]3C[C@@H](CN4CCCC[C@@H]34)[C@H]2C1 [(-)-Sparteine Sulfate] | 0.31 |
| Cc1c(OCC(F)(F)F)ccnc1C[S@@+]([O-])c1nc2ccccc2[nH]1 [Dexlansoprazole] | 0.34 |
| Cc1nccn1CC1CCc2c(c3ccccc3n2C)C1=O (stereo not given) [Ondansetron Hydrochloride Dihydrate] | 0.12 |
| COc1ccc(C[C@H](N)C(=O)N[C@H]2[C@@H](O)[C@H](n3cnc4c(N(C)C)ncnc43)O[C@@H]2CO)cc1 [Puromycin 2HCl] | -0.54 |
| COc1ccc(CN2CCN(C(c3ccc(F)cc3)c3ccc(F)cc3)CC2)c(OC)c1OC [Lomerizine 2HCl] | -0.1 |
| CO/N=C(\C(=O)N[C@@H]1C(=O)N2C(C(=O)O)=C(CSC(=O)c3ccco3)CS[C@H]12)c1csc(N)n1 [Ceftiofur HCl] | -0.76 |
| C[C@@H]1CN(c2c(F)c(N)c3c(=O)c(C(=O)O)cn(C4CC4)c3c2F)C[C@H](C)N1 [Sparfloxacin] | 0.52 |
| CCn1cc(C(=O)O)c(=O)c2cc(F)c(N3CCNC(C)C3)c(F)c21 (stereo not given) [Lomefloxacin HCl] | -1.02 |
| CCN(CC)CCNC(=O)c1cc(Cl)c(N)cc1OC [Metoclopramide] | -1.14 |
| O=C(c1ccccc1)c1ccc2n1CCC2C(=O)O (stereo not given) [Ketorolac tromethamine salt] | 0.48 |
| CC[C@H]1OC(=O)C[C@@H](O)[C@H](C)[C@@H](O[C@@H]2O[C@H](C)[C@@H](O[C@H]3C[C@@](C)(O)[C@@H](O)[C@H](C)O3)[C@H](N(C)C)[C@H]2O)[C@@H](CC=O)C[C@@H](C)C(=O)/C=C/C(C)=C/[C@@H]1CO[C@@H]1O[C@H](C)[C@@H](O)[C@@H](OC)[C@H]1OC [Tylosin] | -1.25 |
